PINK1 modulator = A Quantitative High throughput Screen to Identify Chemical Modulators of PINK1 Expression; AID 624263, 2012; 0.2% of 410,000 active; PINK1 immunofluorescence, high-content cytometry, 24 h; Potency, µM (doses to about 76.6 µM), for the others: at the highest dose activation (PINK1 increase), actives largely listed as activators; active = well fitted activation curve with a large enough effect; inconclusive = small, poorly fitted or top-dose-only effect; cell line not stated here; note: % of control where 0% means no effect; nearly all actives have a fitted effect of over 65% in size
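Measures PINK1 amount and localization on or inside mitochondria by immunofluorescence. Stable cells get compounds at 5 concentrations for 24 hours before fixation and staining; CCCP controls included.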
Epigenetic derep = Quantitative High-Throughput Screen for Regulators of Epigenetic Control; murine LDR cells, GFP reporter derepression, 30 h; Potency, µM (top dose mostly 53.9 µM), for the others: at the highest dose GFP activation, actives largely listed as activators; 0.2% of 280,000 active; AID 1865, 2009; note: % of control where 0% means no effect; nearly all actives have a fitted effect of over 60% in size
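Murine LDR cells carrying a silenced, genomically integrated CMV-driven GFP reporter were exposed to compound for 30 hours at 37 C. After PBS washes, GFP-positive cells (20–120 um objects) were counted by laser-scanning microplate cytometry.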
TSG101-PTAP inh = qHTS Assay for Iinhibitors of HIV-1 Budding by Blocking the Interaction of PTAP/TSG101; Tumor susceptibility gene 101 protein (Homo sapiens), Q99816; Fluorescence polarization, FITC-PTAP peptide / Tsg101 binding; Potency, µM (top dose mostly 115 µM), for inactives: at the top dose activity change, negative = inhibition, hits mostly inhibitors; 340,000 tested, under 10 active; active = well fitted inhibition curve with a large enough effect in the main read-out, with a control signal flat, not every such curve was filed as active; inconclusive = small, poorly fitted or top-dose-only effect, or effect the other way, or a change in a side signal; inactive = no such curve, though single readings can be large or run the other way; note: % of control where 0% means no effect
Target sequence (Q99816 whole entry, looked up): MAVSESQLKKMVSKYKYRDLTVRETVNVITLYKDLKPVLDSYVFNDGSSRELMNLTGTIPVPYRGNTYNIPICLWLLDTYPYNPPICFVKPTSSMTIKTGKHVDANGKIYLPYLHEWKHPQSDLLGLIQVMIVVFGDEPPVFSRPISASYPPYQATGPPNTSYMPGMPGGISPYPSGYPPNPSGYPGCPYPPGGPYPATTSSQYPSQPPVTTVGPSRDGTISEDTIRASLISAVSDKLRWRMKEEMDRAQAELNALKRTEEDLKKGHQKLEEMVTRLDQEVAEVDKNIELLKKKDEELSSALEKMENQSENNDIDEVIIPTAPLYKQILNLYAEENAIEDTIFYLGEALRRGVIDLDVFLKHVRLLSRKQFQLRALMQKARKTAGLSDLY
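FP read-out: FITC-PTAP peptide, 50 nM final, binding Tsg101 binding domain, 10 uM final; 20 min, r.t.; 10 mM HEPES pH 7.5, 0.15 M NaCl, 0.01% Tween 20, 3 mM EDTA, 0.1 mM TCEP.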
Anesthetic bind = qHTS Assay for Identification of Novel General Anesthetics; Ferritin light chain (Equus caballus), P02791; apoferritin/1-aminoanthracene competitive binding, fluorescence; Potency, µM (top dose mostly 77.5 µM), without a hit: at the top dose activity change, negative = displacement, most hits filed as inhibitors; 0.074% of 350,000 active; note: % is set by controls: 0 for no effect and ±100 for the full control effect; nearly all actives have a fitted effect of over 20% in size
Target sequence (P02791 2-175 limits assumed): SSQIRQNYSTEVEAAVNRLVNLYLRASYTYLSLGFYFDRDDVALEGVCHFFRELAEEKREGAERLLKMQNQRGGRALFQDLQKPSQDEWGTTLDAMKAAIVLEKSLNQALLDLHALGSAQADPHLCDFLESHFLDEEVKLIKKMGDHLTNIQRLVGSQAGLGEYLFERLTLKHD
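In PBS, apoferritin at 10 uM is loaded with 1-AMA from a 50% saturated solution. After 10 min of compound exposure at ambient temperature, reduced 535 nm fluorescence indicates probe displacement.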
HTT cytoprotect = qHTS Multiplex Assay to Identify Dual Action Probes in a Cell Model of Huntington: Cytoprotection (ATP); PC12 HTT-Q103 induced, cytoprotection, ATP luminescence, 40 h; Potency, µM (series often up to 56.4 µM), inactives show cytoprotection (ATP increase), hits mostly activators; 0.14% of 230,000 active; note: % of control where 0% means no effect; nearly all actives have a fitted effect of over 45% in size
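Huntington model: PC12 line, ecdysone-inducible HTTQ103 exon1–GFP, tebufenozide 100 nM. Test articles in a dose series. Endpoint luminescence from cellular ATP.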
HttQ103 aggreg = qHTS Multiplex Assay to Identify Dual Action Probes in a Cell Model of Huntington: Aggregate Formation (GFP); PC12 HttQ103-GFP aggregates, Acumen cytometry, 40 h; Potency, µM (doses to about 46.1 µM), without a hit: at the highest dose activity change, negative = inhibition, most hits filed as inhibitors; 1.1% of 220,000 active; AID 1688, 2009; note: % is set by controls: 0 for no effect and ±100 for the full control effect; nearly all actives have a fitted effect of over 60% in size
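Aggregate formation scored by laser-scanning cytometer (488 excitation, 500–530 emission) in lysed PC12 cells expressing Q103-GFP after 100 nM tebufenozide induction; library tested in dose series, with ATPLite reagent added in the multiplex.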
* marks the source's active call; other numbers are inactive results; ? = inconclusive; / = no result given; [ ] = dose if it differs, or a comment. This is one part of a sample in which hits are shown more often than they occur. Unless noted, calls come from the whole dose curve; as a rule, active = well fitted curve in the direction sought with a large enough effect; inconclusive = small, poorly fitted or top-dose-only effect, or another doubt; inactive = no such curve, though single readings can be large; an effect the other way counts as inactive or inconclusive. Potency is the fitted concentration of half-maximal effect.

SMILES | PINK1 modulator | Epigenetic derep | TSG101-PTAP inh | Anesthetic bind | HTT cytoprotect | HttQ103 aggreg
CCCn1c2c(c(=N)c3c1CCC3)CCC2 | 0.9% | -4.1% | 0.4% | -10.7% | 15.7%[10 µM] | ?
COc1cc2c(NC3CCN(C)CC3)nc(N3CCCN(C)CC3)nc2cc1OCc1ccccc1 | 0.9% | / | / | / | / | /
Cc1ccc(CN2CCOc3ccc(CN4CCN(CCO)CC4)cc3C2)s1 | -0.1% | / | / | / | / | /
COc1cccc2cc(-c3nc4ccccc4[nH]3)c(=O)oc12 | 1.5% | / | -6.0% | 104.5% | / | /
CC(C)(O)C#Cc1ccc(CN2CCc3nnc(CCNC(=O)c4ccco4)n3CC2)cc1 | -0.2% | / | / | / | / | /
CCSc1nc(-c2ccccc2)nc(C(Cl)Cl)n1 | 0.2% | 1.1% | 1.0% | -8.1% | 5.6%[1.9 µM] | 10µM*
C/C(=N\NC(=O)c1ccc(Br)cc1)C1C(=O)c2ccccc2C1=O | 9.2%[38.3 µM] | 0.5% | -9.4% | -4.1% | -56.2% | ?
CC(C)(C)Cc1c(-c2cccc(Br)c2)nc2ccc(Br)cn12 | -0.6% | / | / | / | / | /
CCN(CC)c1ccc2cc(-c3nc4ccccc4n3C)c(=O)oc2c1 | ? | 7.08µM* | ? | 160.5% | -107.4% | ?
CC(C)c1ccc(NC(=O)C2CC2c2ccccc2)cc1 (centres undefined) | 5.1% | / | -2.3% | 35.5µM* | / | /
COc1cnn(-c2ccccc2)c(=O)c1N(C)C | 12.6µM* | 6.0% | -8.0% | 0.5% | -10.7% | 0.5%
O=C(C(Sc1ccccc1)c1ccc(Br)cc1)N1CCOCC1 (centres undefined) | 1.9% | 1.1% | -2.3% | -9.0% | 13.7%[1.9 µM] | 9.4%
Cc1ccc(C(=O)COC(=O)c2ccc3c(c2)C(=O)N(c2cccc4ncccc24)C3=O)cc1 | 0.2% | -1.5% | -3.0% | -1.7% | 28.2%[10 µM] | 20µM*
CCOc1ccc(OCCSc2nc3ccccc3[nH]2)cc1 | / | -1.0% | -0.1% | ? | 8.9%[10 µM] | ?
CCN(CC)c1ccc2nc3ccc(N)cc3[n+](-c3ccccc3)c2c1 | 10µM* | / | -18.7% | / | / | /
Cc1cccc(NC(=O)c2oc3c(c2C)C(=O)CC(C)(C)C3)n1 | ? | 2.2% | 3.0% | 0.0% | -28.3%[0.074 µM] | 22.4µM*
Cc1ccccc1CNC(=O)CCC(=O)N1CCSc2ccccc21 | -1.5% | -1.0% | / | 5.9% | / | /
CC(C)Cn1c(/C=N/Nc2nc3ccccc3[nH]2)nc2ccccc21 | 2.3% | ? | 5.6% | -6.5% | -39.8%[10 µM] | 6.31µM*
OCCCNCc1cc2ccc(F)cc2nc1N1CCN(c2cccc(Cl)c2)CC1 | 1.6% | / | / | / | / | /
O=C(N/N=C/c1ccccc1Cl)c1n[nH]c2c1CCCC2 | -0.3% | 4.8% | -6.0% | 3.4% | -13.4%[10 µM] | 12.6µM*
CCCCc1cc2c(cn1)=C(OC(=O)c1ccco1)C(C)(OC(=O)CC)C(=O)C=2 (centres undefined) | / | / | / | / | 7.3%[10 µM] | /
COc1ccc2cc(C(=O)N/N=C/c3sc4ccccc4c3O)ccc2c1 | 6.5% | 1.6% | ? | -12.4% | -4.8%[10 µM] | ?
C=C1C=C(C)n2ncc(C(=O)Nc3ccc(C)cn3)c2N1 | 0.1% | / | / | / | / | /
CCCNC(=O)C1CCC(Cn2c(=O)c3sccc3n(CC(=O)NCc3cccc(OC)c3OC)c2=O)CC1 (centres undefined) | 0.7% | 1.8% | / | 37.5% | / | /

Assay outcomes deposited in PubChem BioAssay by National Center for Advancing Translational Sciences (NCATS).
